Screening results deposited in PubChem BioAssay by Corson Lab, School of Medicine, Indiana University.
FECH block: human FECH heme synthesis enzyme inhibition; P22830; calls only at 10 µM (by protocol); actives 3.3% (n = 20,000); purified FECH, Ni-mesoporphyrin absorbance 550 nm;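 active means enzyme reaction rate more than 3 SD below the solvent-only control wells on the same plate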;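 further: lower slope than DMSO wells means FECH inhibition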
Target sequence (P22830 whole entry, looked up): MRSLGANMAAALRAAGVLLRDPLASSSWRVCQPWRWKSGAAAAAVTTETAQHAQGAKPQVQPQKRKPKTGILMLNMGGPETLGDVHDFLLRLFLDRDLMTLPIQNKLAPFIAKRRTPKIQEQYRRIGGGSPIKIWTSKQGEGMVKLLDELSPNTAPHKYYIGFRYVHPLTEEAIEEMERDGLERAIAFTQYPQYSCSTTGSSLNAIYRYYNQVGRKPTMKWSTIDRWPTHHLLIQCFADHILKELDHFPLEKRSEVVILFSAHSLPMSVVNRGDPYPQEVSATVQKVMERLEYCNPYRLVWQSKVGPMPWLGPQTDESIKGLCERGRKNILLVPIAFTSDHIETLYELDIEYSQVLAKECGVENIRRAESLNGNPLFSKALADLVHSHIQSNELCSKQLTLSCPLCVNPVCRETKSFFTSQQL
Of the large screens only hits and unclear results are named; the others gave an inactive call. Only a selection was taken, and hits are over-represented in it overall.

CCOc1ccccc1NC(=O)CN1CCCN(Cc2cccc(C)c2)S1(=O)=O	FECH block active
CCc1ccc2c(c1)-c1ccccc1S(=O)(=O)N2CC(=O)N1CCN(C)CC1	FECH block active
CCCC(C(=O)Nc1cc(OC)c(OC)c(OC)c1)N1Cc2ccccc2C1=O (stereo not drawn)	none
Cc1ccc(CN2CCCN(CC(=O)Nc3cc(C)ccc3C)S2(=O)=O)cc1	none
CC(C)(C)c1ccc(-c2nc3nc(CNc4ccc(Cl)cc4)cc(=O)n3[nH]2)cc1	none
CCOc1ccccc1NCc1cc(=O)n2[nH]c(NCc3ccccc3Cl)nc2n1	FECH block active
CCCC(=O)NC1CC(=O)N(c2cccc(OC)c2)C1 (stereo not drawn)	none
Cc1ccc(N2C(=O)CCS2(=O)=O)cc1S(=O)(=O)Nc1ccc(Oc2ccccc2)cc1	none
COCCC1(C(=O)O)CCN(c2cc(C(C)C)nc(C(F)(F)F)n2)CC1	none
COc1cc2c(cc1CN1CCN(c3cncc(C(N)=O)n3)CC1)CCC2	none
CCCc1c(C)nc2ncnn2c1Sc1ccc(NC(=O)c2ccccc2Cl)cc1	FECH block active
CC(C)Oc1ccc(CNC(=O)CCn2cnc3onc(-c4cc(F)cc(F)c4)c3c2=O)cc1	none
CCOc1ccc(-c2cc(C(=O)Nc3ccc(S(N)(=O)=O)cc3)no2)cc1	FECH block active
Cc1cccc(C)c1OC1CN(C(CO)CO)C1	none
CCCc1cc(=O)n2[nH]c(CNc3ccc(Cl)cc3)nc2n1	FECH block active
CCOc1ccc(NCc2cc(=O)n3[nH]c(NCc4ccccc4)nc3n2)cc1	none
Cc1cccc(NC(=O)CN2CCN(Cc3ccccc3C)S2(=O)=O)c1	none
Cc1ccccc1-c1nc(CSc2nc(-c3ccccc3)cc(=O)[nH]2)c(C)o1	none
Cc1nc2nc[nH]n2c(=O)c1NC(=O)Nc1cccc(Cl)c1C	none
Cn1nnc(-c2ccc(C(=O)Nc3cnc4n3CCCC4)cc2)n1	FECH block active
CC(=O)Nc1cccc(-c2ncc(C(F)(F)F)cc2Cl)c1	none
CCn1c(=O)n(Cc2ccccc2Cl)c(=O)c2cnc(-c3ccc(OC)cc3)nc21	none
O=C(Nc1ccnn1CC1=CCCN(CCO)C1)c1ccco1	none
O=C1CN(S(=O)(=O)NCc2ccccc2)CCN1C1CCCC1	none
O=C(c1ccc[nH]1)N(Cc1ccsc1)Cc1ccco1	none
COc1ccc(NC(=O)c2cc(-c3ccc(OC)c(S(N)(=O)=O)c3)n[nH]2)cc1	none
COc1ccccc1NC(=O)CN1CCCN(Cc2cccc(C)c2)S1(=O)=O	FECH block active
CCCc1c(C)nc2ncnn2c1Sc1ccc(NC(=O)c2ccco2)cc1	none
Cc1ccc(OCc2cc(=O)n3oc(C)cc3n2)c(NC(=O)c2ccco2)c1	none
NC(=O)[C@H](Cc1ccccc1)N1Cc2ncccc2C1=O	FECH block active
CCOC(=O)c1ccccc1NC(=O)CN1CCCN(Cc2cccc(C)c2)S1(=O)=O	none
COc1ccc(NC(=O)C2CCCN(c3ccc(-c4cccc(C)c4)nn3)C2)cc1OC (stereo not drawn)	none
Cc1ncc(CN(C)C(C)c2ccccn2)[nH]1 (stereo not drawn)	none
O=C(NCCN1N=C(c2ccccc2)CCC1=O)c1cccc2ccnn12	FECH block active
Cc1ccccc1NC(=O)CCNC(=O)COc1c(C)ccc(C)c1C	none
COc1cccc(NC(=O)Nc2c(C)nc3nc(C)[nH]n3c2=O)c1	none
CC(C)NC(=O)C1CCN(c2ccc(-c3ccc(F)cc3)nn2)CC1	none
Cc1cc(C)c(CN2CCCN(Cc3ccc(Cl)cc3)S2(=O)=O)c(C)c1	none
CN(CCCc1cnn(C)c1)Cc1cc2ccc(F)cc2[nH]c1=O	none
O=C(Nc1ccc(F)c(F)c1)c1nc(N2CCCC2)c2oc3ccccc3c2n1	none
Cc1ccc(C2=CC(c3ccc(Cl)cc3)n3nc(NC(=O)CCc4ccccc4)nc3N2)cc1 (stereo not drawn)	none
Cc1ccc(C(=O)Nc2nc3n(n2)C(c2ccc(F)cc2)C=C(c2ccc(C)cc2)N3)cc1 (stereo not drawn)	none
Cn1c(=O)c(C(=O)NCc2ccc(F)cc2)nc2ccccc21	none
CCn1c(=O)n(Cc2cccc(OC)c2)c(=O)c2cnc(-c3ccc(Cl)cc3)nc21	none
Cc1nonc1OCCNC(=O)c1c(C)nc2sccn12	none
Cc1ccc(C(C)NC(=O)CN(Cc2cnn(C)c2)C2CC2)cc1 (stereo not drawn)	none
CC(C)CCNC(=O)C1c2c(n(C)c3ccccc23)SCC(=O)N1c1ccccc1F (stereo not drawn)	none
CCc1nc2nc(C)c(NC(=O)Nc3cccc(C(F)(F)F)c3)c(=O)n2[nH]1	none
CCOc1ccc(C(=O)Nc2ccc(C)c(OCc3cc(=O)n4cccc(C)c4n3)c2)cc1	none
